Experiment [1] deals with T1, Methionyl-tRNA synthetase, putative (Leishmania donovani (strain BPK282A1)) (UniProt E9BF75).
T1 sequence (whole entry): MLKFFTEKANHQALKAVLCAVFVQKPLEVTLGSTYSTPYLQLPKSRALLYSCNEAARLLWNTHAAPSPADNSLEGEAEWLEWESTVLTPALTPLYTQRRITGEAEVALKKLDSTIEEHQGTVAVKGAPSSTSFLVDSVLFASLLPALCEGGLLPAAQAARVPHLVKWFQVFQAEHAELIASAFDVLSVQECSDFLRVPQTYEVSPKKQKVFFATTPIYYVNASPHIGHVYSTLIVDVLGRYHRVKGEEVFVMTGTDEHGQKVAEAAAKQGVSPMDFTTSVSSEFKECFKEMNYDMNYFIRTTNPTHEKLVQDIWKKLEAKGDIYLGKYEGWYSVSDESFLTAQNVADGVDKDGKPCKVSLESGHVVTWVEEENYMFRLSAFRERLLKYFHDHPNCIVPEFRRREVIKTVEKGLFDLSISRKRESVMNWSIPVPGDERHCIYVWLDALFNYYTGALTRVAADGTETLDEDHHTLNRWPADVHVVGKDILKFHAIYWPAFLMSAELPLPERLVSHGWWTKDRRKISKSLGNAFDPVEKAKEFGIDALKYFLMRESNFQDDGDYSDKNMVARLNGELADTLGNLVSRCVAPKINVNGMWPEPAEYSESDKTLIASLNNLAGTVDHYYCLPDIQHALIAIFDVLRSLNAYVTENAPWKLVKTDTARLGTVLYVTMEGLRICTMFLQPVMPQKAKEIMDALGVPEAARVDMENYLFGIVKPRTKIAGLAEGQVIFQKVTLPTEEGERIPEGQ
Put plainly: Leishmania donovani Methionine tRNA synthetase (LdMetRS):v7. Dose response assay. The class given is functional. Also noted: conc 80 nM, time 150 minutes.

The target of experiment [2] is Protein translocase subunit SecA (Escherichia coli (strain K12)) (UniProt P10408). Put plainly: Assay to Identify E. coli SecA ATPase Inhibitors. The format is functional. Also noted: scale not given: direction of the effect not stated beside the values. The note with it: 30 µM.
Sequence of Protein translocase subunit SecA (Escherichia coli (strain K12)) (P10408 whole entry): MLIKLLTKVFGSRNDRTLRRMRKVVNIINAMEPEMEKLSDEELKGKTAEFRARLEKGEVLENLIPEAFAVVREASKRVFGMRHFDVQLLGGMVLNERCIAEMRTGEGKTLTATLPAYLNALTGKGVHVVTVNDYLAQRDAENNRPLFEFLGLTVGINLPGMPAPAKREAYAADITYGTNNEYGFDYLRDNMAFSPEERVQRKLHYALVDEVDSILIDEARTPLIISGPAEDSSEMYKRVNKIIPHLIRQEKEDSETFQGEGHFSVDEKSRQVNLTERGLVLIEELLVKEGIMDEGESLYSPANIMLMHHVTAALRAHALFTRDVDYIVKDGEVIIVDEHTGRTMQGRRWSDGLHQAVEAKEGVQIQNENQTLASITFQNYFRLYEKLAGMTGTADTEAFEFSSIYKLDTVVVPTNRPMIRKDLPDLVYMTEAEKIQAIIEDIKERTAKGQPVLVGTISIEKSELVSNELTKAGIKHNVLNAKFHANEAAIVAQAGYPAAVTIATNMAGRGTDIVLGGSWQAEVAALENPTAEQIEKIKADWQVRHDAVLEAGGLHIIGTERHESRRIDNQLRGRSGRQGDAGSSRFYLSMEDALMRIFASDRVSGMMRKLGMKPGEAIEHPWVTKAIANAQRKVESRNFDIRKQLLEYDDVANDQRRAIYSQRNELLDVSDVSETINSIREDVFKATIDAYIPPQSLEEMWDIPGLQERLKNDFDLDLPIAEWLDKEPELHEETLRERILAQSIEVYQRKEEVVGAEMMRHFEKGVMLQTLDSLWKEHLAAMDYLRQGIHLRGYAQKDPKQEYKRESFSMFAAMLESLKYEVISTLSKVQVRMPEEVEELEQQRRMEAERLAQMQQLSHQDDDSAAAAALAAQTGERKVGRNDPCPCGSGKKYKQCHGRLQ
Experiment [3] deals with T2, Ubiquitin-activating enzyme e1, putative (Leishmania donovani (strain BPK282A1)) (UniProt E9BSI1).
T2 sequence (whole entry): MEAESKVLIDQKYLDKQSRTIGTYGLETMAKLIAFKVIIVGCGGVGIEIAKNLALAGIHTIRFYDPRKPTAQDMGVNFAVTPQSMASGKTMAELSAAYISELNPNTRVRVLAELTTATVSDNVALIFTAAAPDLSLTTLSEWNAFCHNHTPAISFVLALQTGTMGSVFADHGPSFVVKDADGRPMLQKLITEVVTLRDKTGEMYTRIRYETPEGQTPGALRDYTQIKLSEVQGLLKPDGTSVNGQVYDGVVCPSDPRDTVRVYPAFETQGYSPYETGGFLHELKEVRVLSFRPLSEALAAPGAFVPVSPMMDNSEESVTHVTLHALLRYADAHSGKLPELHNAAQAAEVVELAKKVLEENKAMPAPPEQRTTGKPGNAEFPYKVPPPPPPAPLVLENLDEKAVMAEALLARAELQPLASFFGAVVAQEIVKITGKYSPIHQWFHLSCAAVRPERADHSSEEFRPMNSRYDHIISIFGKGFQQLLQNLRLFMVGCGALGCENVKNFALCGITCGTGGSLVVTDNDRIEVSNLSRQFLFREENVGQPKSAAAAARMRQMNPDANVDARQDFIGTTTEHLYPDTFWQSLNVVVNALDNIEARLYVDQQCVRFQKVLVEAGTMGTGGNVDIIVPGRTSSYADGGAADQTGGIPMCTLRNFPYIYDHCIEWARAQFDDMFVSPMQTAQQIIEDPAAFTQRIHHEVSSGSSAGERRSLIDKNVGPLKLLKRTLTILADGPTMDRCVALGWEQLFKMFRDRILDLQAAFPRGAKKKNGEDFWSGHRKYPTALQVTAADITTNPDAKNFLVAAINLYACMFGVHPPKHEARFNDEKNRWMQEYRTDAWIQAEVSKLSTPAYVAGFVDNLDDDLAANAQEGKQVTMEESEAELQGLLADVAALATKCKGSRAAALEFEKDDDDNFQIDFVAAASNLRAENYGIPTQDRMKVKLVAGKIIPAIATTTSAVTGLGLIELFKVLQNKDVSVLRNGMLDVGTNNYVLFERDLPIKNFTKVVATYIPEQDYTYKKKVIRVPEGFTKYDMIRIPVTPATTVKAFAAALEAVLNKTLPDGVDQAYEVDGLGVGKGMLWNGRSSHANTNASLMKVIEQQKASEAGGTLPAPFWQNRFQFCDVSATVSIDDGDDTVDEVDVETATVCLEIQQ
Put plainly: Leishmania donovani Ubiquitin Activating Enzyme (LdE1). The class given is functional. The note with it: 30 µM. Also noted: scale not given: direction of the effect not stated beside the values.

The target of experiment [4] is T3, Aspartate--tRNA(Asp/Asn) ligase (Mycobacterium tuberculosis (strain ATCC 25618 / H37Rv)) (UniProt P9WFW3). Also: in the data most compounds retested in dose-response had high values.
T3 sequence (whole entry): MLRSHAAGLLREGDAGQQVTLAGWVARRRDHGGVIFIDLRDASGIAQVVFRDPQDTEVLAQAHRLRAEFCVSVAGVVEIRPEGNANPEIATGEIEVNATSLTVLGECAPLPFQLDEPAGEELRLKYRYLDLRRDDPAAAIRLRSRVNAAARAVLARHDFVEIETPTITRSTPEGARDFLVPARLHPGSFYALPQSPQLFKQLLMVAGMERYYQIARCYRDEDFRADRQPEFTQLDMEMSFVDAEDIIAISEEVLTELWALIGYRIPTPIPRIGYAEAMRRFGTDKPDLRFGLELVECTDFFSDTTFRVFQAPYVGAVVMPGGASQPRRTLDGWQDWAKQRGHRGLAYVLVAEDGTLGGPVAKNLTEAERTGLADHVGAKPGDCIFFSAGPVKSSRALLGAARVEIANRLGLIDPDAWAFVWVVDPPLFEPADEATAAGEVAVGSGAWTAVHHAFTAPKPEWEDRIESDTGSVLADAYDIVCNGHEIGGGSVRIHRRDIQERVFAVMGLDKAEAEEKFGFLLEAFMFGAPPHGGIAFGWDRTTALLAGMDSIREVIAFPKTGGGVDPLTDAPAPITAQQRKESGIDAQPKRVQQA
The experiment in a line: Assay for Asp RNA synthetase-1 from Mycobacterium tuberculosis. The note with it: 30 µM. Also noted: scale not given: direction of the effect not stated beside the values. The format is functional.

Experiment [5] deals with AMP-activated protein kinase, AMPK (Homo sapiens) (UniProt P54646+O43741+P54619+Q9UGJ0+Q9Y478+Q13131+Q9UGI9). The experiment in a line: AMP-dependent Kinase enzyme assay. An in vitro enzyme assay that detects ADP turnover that is directly proportional to AMPK activity. This uses naive AMPK that is activated during the assay with MK-8722. The class given is functional. Also noted: scale not given: direction of the effect not stated beside the values. To be noted: 30 µM.

Experiment [6] concerns the target Sialic acid-binding Ig-like lectin 9 (Homo sapiens) (UniProt Q9Y336). Put plainly: Hs-Siglec9 ALPHAscreen SOP 20170721. Also noted: scale not given: direction of the effect not stated beside the values. To be noted: 10 µM.
A further experiment deals with Trypanosoma cruzi. The experiment in a line: Trypanosoma cruzi phosphomannomutase and mannose-1-phosphate guanylyltransferase assay. Also noted: scale not given: direction of the effect not stated beside the values. The note with it: 10 µM. The format is functional.
For experiment [7], the target named is T4, Arginase-2, mitochondrial (Homo sapiens) (UniProt P78540).
T4 sequence (whole entry): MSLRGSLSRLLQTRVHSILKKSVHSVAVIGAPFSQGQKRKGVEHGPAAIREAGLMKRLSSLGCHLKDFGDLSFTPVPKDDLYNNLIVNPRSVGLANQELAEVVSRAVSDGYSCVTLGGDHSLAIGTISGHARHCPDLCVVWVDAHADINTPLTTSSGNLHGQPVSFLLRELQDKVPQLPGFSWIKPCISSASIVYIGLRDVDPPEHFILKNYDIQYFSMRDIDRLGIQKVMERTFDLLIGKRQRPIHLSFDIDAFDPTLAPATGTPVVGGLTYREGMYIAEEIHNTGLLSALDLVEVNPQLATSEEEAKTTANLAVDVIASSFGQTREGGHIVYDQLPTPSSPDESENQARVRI
Put plainly: in vitro enzyme assay to detect the production of urea directly proportional to the activity of Arginase II. The class given is functional. Also noted: scale not given: in the data most compounds retested in dose-response had high values. The note with it: 33.3 µM.

Experiment [8] has as its target T5, Proteasome subunit beta (Trypanosoma cruzi) (UniProt O96673).
T5 sequence (whole entry): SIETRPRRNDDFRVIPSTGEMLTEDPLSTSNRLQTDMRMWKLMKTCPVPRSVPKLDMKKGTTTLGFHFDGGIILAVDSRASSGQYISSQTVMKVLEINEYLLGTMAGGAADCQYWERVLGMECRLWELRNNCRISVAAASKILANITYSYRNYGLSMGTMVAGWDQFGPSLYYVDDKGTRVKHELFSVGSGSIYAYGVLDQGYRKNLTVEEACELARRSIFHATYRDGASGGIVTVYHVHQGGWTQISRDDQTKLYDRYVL
The experiment in a line: Trypanosoma cruzi proteasome chymotrypsin-like activity (TcProtChymo) assay. The class given is functional. Also noted: scale not given: in the data most compounds retested in dose-response had high values. To be noted: 9.37 µM.

For the next experiment, the species on record is Homo sapiens. The experiment in a line: To identify inhibition of the IFN signalling (Jak-Stat) pathway via expression of an eGFP reporter gene under the control of an IFN-stimulated response element (ISRE) containing MxA promoter. The class given is functional. Also noted: scale not given: direction of the effect not stated beside the values. The note with it: 30 µM. A general note: In a reporter assay the amount or activity of a reporter protein is the signal.

Experiment [9] has as its target Shiga toxin 2 (Escherichia coli O157:H7) (UniProt P09385+P09386). Put plainly: E. coli 0.157:H7 Shiga Toxin SOP - stx2 screening assay. The format is functional. Also noted: scale not given: direction of the effect not stated beside the values. To be noted: 30 µM.
Experiment [10] has as its target T6, Tyrosyl-tRNA synthetase, putative (Trypanosoma cruzi (strain CL Brener)) (UniProt Q4DSP6).
T6 sequence (whole entry): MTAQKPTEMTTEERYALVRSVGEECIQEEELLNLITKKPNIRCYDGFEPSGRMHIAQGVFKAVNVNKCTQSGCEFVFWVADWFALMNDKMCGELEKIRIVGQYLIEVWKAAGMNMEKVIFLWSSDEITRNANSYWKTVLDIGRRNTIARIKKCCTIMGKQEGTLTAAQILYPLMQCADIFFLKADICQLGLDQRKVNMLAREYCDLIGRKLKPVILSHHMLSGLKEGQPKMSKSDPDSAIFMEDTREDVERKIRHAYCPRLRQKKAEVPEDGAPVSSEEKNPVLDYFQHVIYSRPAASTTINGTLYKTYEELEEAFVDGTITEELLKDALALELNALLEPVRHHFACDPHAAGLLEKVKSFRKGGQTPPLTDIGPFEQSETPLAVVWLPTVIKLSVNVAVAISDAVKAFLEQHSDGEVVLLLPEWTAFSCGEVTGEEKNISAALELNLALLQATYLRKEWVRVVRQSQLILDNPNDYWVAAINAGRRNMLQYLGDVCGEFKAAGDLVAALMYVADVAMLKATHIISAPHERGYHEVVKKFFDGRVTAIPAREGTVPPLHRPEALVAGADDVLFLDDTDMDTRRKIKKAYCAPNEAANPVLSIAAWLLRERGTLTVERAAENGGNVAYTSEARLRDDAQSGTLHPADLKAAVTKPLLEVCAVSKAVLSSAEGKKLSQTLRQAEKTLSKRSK
The experiment in a line: Trypanosoma cruzi tyrosyl tRNA synthetase (TcYRS) _High Tyrosine SOP. The format is functional. Also noted: scale not given: in the data most compounds retested in dose-response had high values. The note with it: 30 µM.

Experiment [11] deals with T6, Tyrosyl-tRNA synthetase, putative (Trypanosoma cruzi (strain CL Brener)). Put plainly: Trypanosoma cruzi tyrosyl tRNA synthetase (TcYRS) SOP. The format is functional. Also noted: scale not given: direction of the effect not stated beside the values. To be noted: 30 µM.
Experiment [12] concerns the target Chromo domain-containing protein 1 (Saccharomyces cerevisiae (strain ATCC 204508 / S288c) (Baker's yeast)) (UniProt P32657). The experiment in a line: ScCHD-1 Enzyme Inhibition Assay. The format is functional. Also noted: scale not given: in the data most compounds retested in dose-response had high values. To be noted: 30 µM.

For some assays here: Entries with a potency or affinity are not part of this list.

Sequence of Chromo domain-containing protein 1 (Saccharomyces cerevisiae (strain ATCC 204508 / S288c) (Baker's yeast)) (P32657 whole entry, the tested form may be a part): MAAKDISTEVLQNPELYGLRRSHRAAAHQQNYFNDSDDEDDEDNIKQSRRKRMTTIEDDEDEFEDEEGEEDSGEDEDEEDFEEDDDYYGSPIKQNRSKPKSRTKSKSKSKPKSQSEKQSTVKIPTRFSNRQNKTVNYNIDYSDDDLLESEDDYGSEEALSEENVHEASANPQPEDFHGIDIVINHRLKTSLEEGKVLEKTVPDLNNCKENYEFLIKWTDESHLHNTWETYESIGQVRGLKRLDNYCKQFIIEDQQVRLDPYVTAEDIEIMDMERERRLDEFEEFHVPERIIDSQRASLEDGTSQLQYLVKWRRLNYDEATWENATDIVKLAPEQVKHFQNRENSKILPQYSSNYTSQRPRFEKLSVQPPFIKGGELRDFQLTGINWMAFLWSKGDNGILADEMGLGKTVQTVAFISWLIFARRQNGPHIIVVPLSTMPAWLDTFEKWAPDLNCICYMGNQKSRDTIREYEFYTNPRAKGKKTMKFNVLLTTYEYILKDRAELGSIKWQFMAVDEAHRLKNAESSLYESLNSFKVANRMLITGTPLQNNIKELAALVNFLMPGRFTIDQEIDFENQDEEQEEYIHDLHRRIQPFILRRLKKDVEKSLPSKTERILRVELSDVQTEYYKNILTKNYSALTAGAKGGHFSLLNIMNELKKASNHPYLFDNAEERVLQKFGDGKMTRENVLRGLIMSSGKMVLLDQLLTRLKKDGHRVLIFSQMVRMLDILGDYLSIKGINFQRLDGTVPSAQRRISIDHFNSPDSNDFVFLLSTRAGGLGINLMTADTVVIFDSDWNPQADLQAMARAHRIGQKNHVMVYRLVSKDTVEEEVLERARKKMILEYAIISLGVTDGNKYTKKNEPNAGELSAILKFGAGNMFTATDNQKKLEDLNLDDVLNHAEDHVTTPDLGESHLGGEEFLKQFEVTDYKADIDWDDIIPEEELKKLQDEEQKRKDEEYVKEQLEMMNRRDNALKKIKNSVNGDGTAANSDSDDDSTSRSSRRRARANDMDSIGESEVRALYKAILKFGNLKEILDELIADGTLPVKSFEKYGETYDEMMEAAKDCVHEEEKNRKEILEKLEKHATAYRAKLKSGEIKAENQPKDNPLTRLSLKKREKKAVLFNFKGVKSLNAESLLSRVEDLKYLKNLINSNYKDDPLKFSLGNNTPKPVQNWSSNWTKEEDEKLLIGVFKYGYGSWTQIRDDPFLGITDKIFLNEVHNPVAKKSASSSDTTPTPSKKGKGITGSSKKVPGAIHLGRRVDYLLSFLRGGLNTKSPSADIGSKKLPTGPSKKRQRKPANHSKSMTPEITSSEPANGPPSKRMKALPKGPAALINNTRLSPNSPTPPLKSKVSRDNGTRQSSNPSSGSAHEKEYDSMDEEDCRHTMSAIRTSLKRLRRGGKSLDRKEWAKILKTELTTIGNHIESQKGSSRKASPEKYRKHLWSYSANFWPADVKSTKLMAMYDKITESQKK
Sequence of Sialic acid-binding Ig-like lectin 9 (Homo sapiens) (Q9Y336 whole entry): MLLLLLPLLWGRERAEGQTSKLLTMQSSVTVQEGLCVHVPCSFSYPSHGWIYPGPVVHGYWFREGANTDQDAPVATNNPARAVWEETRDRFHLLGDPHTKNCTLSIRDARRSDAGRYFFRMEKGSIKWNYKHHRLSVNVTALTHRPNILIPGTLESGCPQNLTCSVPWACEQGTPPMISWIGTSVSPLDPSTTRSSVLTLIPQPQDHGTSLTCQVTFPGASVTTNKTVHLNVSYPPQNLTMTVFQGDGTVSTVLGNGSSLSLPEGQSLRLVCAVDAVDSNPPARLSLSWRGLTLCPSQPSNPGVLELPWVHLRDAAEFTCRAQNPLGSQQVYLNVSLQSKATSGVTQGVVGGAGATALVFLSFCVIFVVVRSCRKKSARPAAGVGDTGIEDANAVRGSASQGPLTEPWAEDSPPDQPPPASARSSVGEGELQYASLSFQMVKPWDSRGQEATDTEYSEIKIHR

On to `NC1CC1c1ccc(Cl)cc1Cl` (centres undefined), for which the PXC50 in experiment [1] (MAX_EFFECT 19.58174905) and in experiment [1] (MAX_EFFECT 31.74946004) was under 3 throughout.

Turning to `c1cc(CN2C[C@@H]3COC[C@]3(COCC3CC3)C2)ccn1`, the Percent Effect is 1.31% in experiment [2]; 14.7% in experiment [3]; -0.406% in experiment [4]; -2.54% in experiment [5]; -3.01% in experiment [6]; -4.13% with Trypanosoma cruzi. In addition, the Percent Effect is -1.58% in experiment [7]; 7.58% in experiment [8]; -2.49% in the experiment listed under Homo sapiens; -47.3% in experiment [9]; 2.12% in experiment [10]; 7.69% in [11]. In [12], the Percent Effect was -2.5%.

The molecule `Clc1ccccc1Nc1ncnc(-n2cccc2)n1` had a PXC50 in experiment [1] (MAX_EFFECT 8.148148148) of under 4.

In the case of `CCN(CCc1ccccc1)Cn1nc(C)c2c(C)onc2c1=O`, the Percent Effect in experiment [2] is -5.66%; in experiment [3], -8.11%; in [4], 5.17%; in experiment [5], -13.6%; in experiment [6], 25.2%; in the experiment with Trypanosoma cruzi it was 3.68%. The Percent Effect in [7] was -3.21%; in experiment [8] it was 7.75%; in the experiment filed under Homo sapiens it was 5.78%; in experiment [9] it was 16%; in [10] it was 9.36%; in experiment [11], 23.5%. The Percent Effect in experiment [12] is -14.1%.

These data come from ChEMBL document CHEMBL3988442, “University of Dundee, Small-Polar-MMV Screening Library” (2021).
